# From PubChem BioAssay AID1259343 (VanderVen Lab, College of Veterinary Medicine, Cornell …, 2017)
# The whole screen tested about 6,200 compounds, of which about 2,900 (47%) were called active. Rule as the data show it: active = inhibition above about 50%; inactive = the rest. So high a share suggests a set chosen from earlier hits. This is one part of the list.
# Test: Mycobacterium tuberculosis growth inhibition, primary screen (AID 1259343)
# Settings: inhibition: at 10 µM, stronger effect = higher value; outcome: 10 uM
row,SMILES,inhibition
1,Cc1cc(NC(=O)C(C)C)n(-c2nc(C)c(C)c(=O)[nH]2)n1,-18.6% (inactive)
2,COCCNc1ncnc2c1c(-c1ccccc1)cn2-c1ccc(C)cc1,100% (active)
3,Cc1ccc(NC(=O)CC(=O)N2CCC(C(O)CC(C)C)CC2)cc1Cl (stereo not drawn),88.3% (active)
4,O=C(NC1=NCCS1)c1sc2cc(F)ccc2c1Cl,5.48% (inactive)
5,CCc1cc(=O)[nH]c(-n2nc(C)cc2NC(=O)C(C)C)n1,101% (active)
6,CC(C)c1csc(CN2CCC(C(=O)Nc3cccc(-c4ccco4)c3)CC2)n1,inactive
7,Oc1ccc(-c2ccc(I)cc2)cc1,20.3% (inactive)
8,COc1ccccc1Oc1cc(Cl)ncn1,53.5% (active)
9,CNC(=O)COc1ccc(/C=C/c2ccccc2)cc1,51.1% (active)
10,CCOc1ccc(OCCCCOc2ccccc2[N+](=O)[O-])cc1,83.2% (active)
11,CCOc1ccc(NC(=O)c2ccc(Cl)o2)cc1,17% (inactive)
12,O=S(=O)(Nc1ccc(Br)cn1)c1ccc(Cl)cc1,77.7% (active)
13,COC(=O)c1sccc1NS(=O)(=O)c1cc(Cl)cc(Cl)c1,7.22% (inactive)
14,O=C(c1ccc2c(c1)OCO2)C1CCCN(Cc2c(F)cccc2Cl)C1 (stereo not drawn),-16.5% (inactive)
15,COc1cccc(-c2ccccc2NC(=O)C2CCN(Cc3ccc(OC)c(C)c3)CC2)c1,92% (active)
16,O=C(Nc1cccc(-c2ccc(F)cc2)c1)C1CCCN(Cc2cccnc2)C1 (stereo not drawn),47.1% (inactive)
17,CCCc1cc(N2CCCC2)n2nc3nc(C)cc(C)c3c2n1,22% (inactive)
18,ClC12CC3CC(C1)CC(c1nnc(-c4ccco4)o1)(C3)C2,12.4% (inactive)
19,Nc1ccc(Cl)c(-c2nc3cc(Cl)ccc3o2)c1,30% (inactive)
20,Clc1ccc(OCCOCCOc2ccc(Cl)cc2)cc1,21.3% (inactive)
21,CN(c1ccccc1)S(=O)(=O)c1cccc(NC(=O)C2CC2)c1,95% (active)
22,O=C(NCc1ccc(OCC2CC2)nc1)c1cccc2cn[nH]c12,79.9% (active)

row,SMILES,inhibition
1,CC1Cc2cc(-c3cc(C(=O)O)no3)ccc2O1 (stereo not drawn),27.8% (inactive)
2,CC(=NNC(N)=S)C(C)=NNC(N)=S,54.6% (active)
3,Cc1cc(S(=O)(=O)Nc2cccc(Br)c2)ccc1Br,39.6% (inactive)
4,CCc1ccc(-c2nc(SC3CCCCC3=O)n[nH]2)cc1 (stereo not drawn),57.1% (active)
5,CC1NC(=S)N(c2cccc(Oc3ccncc3)c2)C1=O (stereo not drawn),11.8% (inactive)
6,COc1ccc(Cl)cc1C(=O)Nc1cc(C2CC2)nn1-c1nc(C)cc(=O)[nH]1,99.9% (active)
7,O=C1NC(=NN=Cc2cccnc2)SC1Cc1ccc(SC(F)F)cc1 (stereo not drawn),35.2% (inactive)
8,CCN(CC)C(=S)S,92.6% (active)
9,O=S(=O)(Nc1ccc(Cl)cc1)c1ccc(F)c(F)c1F,95.7% (active)
10,CN(CC1CCCO1)S(=O)(=O)c1ccc(C(=O)Nc2ccc3sccc3c2)cc1 (stereo not drawn),92% (active)
11,O=S(=O)(Nc1ccc(F)c(F)c1)c1ccc(Cl)c(Cl)c1,17.1% (inactive)
12,OC(c1ccccc1)c1ncc(-c2ccc(Oc3ccccc3)cc2)[nH]1 (stereo not drawn),36.3% (inactive)
13,O=C(Nc1cccc2cnccc12)OCC(F)(F)F,72.3% (active)
14,O=C(CSc1nnc(Cc2ccccc2)o1)c1ccc2ccccc2c1,67.7% (active)
15,COc1cc(/C=C/C(=O)O)ccc1O,37.7% (inactive)
16,CC(C)N(C(=O)c1ccc(-c2cccc(C(F)(F)F)c2)s1)C(C)C,66.1% (active)
17,CCc1c(C)nc(-n2nc(C)cc2NC(=O)c2ccco2)[nH]c1=O,100% (active)
18,Oc1c(I)cc2oc3c(c2c1C=NCc1ccncc1)CCCC3,8.12% (inactive)
19,CC(C)C1=CC2=CC[C@H]3[C@](C)(CO)CCC[C@]3(C)C2CC1 (stereo partly drawn),82.5% (active)
20,CC1=CC(=NNc2nc3ccccc3[nH]2)CC(C)(C)C1,24.5% (inactive)
21,COCc1[nH]n2c(=O)c(Cl)c(C)nc2c1-c1ccc(C)cc1,98.7% (active)
22,NC(=O)C1CCN(C(=O)c2ccc(-c3cccc(Cl)c3Cl)o2)CC1,57.6% (active)

row,SMILES,inhibition
1,Cc1cnc(C(=O)NC(C)c2ccccc2OC(C)C)cn1 (stereo not drawn),-5.8% (inactive)
2,COCc1ccc(C(=O)NC2C3CC4CC(C3)CC2C4)cc1 (stereo not drawn),75.8% (active)
3,FC(F)Oc1ccc(C2=NNC(=NC3CC3)SC2)cc1,18.9% (inactive)
4,CCCc1cc(=O)[nH]c(-n2nc(C)cc2NC(=O)c2cccc(Br)c2)n1,101% (active)
5,S=c1[nH]nc(SCc2c(Cl)cccc2Cl)s1,23.4% (inactive)
6,CCCCCOc1cc(C)ccc1S(=O)(=O)N1CCCC1,41.6% (inactive)
7,O=C(NCCc1ccco1)c1ccc(Br)cc1F,5.5% (inactive)
8,CCOP(=O)(Oc1ccccc1)c1c([N+](=O)[O-])cc(C(F)(F)F)cc1[N+](=O)[O-] (stereo not drawn),94.9% (active)
9,CN(C(=O)c1ccccc1)c1nnc(C23CC4CC(CC(C4)C2)C3)s1,70% (active)
10,CC(Nc1nc(-c2cccs2)nc2ccccc12)C1CCCO1 (stereo not drawn),-41.2% (inactive)
11,COCCCN=C1NN=C(c2cc(C)n(Cc3ccco3)c2C)CS1,63.8% (active)
12,COc1ccc(-c2ccc(NC(=O)c3cccnc3)c(C)c2)c(OC)c1OC,40.8% (inactive)
13,O=C(Cc1cc(-c2ccc3c(c2)OCO3)on1)NCCC1=CCCCC1,41% (inactive)
14,COc1cccc(C=CC(=O)c2ccc(Cl)c(Cl)c2)c1OC,44.5% (inactive)
15,O=[N+]([O-])c1cc(S(=O)(=O)Nc2cc(Cl)ccc2F)ccc1F,47.3% (inactive)
16,O=C(/C=C/c1cc(C(F)(F)F)ccc1Cl)NCc1ccon1,-0.62% (inactive)
17,CC1(C)CC(=O)CC(=NNC(=S)NC2CCCCC2)C1,34.4% (inactive)
18,O=C(O)C1Nc2ccc3ccccc3c2C2C=CCC12 (stereo not drawn),16.2% (inactive)
19,CC(Nc1cc(N2CCNCC2)ccc1[N+](=O)[O-])C12CC3CC(CC(C3)C1)C2 (stereo not drawn),59.9% (active)
20,CC(C)c1ccc(-c2nnn(CC(=O)NC(C)(C)C)n2)cc1,4.54% (inactive)
21,CC(C)=CCN1N=C(c2ccccc2)C(O)O1 (stereo not drawn),86% (active)
22,CC(NC(=O)c1cc2c(s1)-c1ccccc1OC2)c1ccc(Br)cc1 (stereo not drawn),-1.38% (inactive)

row,SMILES,inhibition
1,C#CCCC(C#N)(C#N)c1ncc(-c2ccc(OC)cc2)cn1,43% (inactive)
2,COCCN=c1scc(-c2ccc(OC(F)F)cc2)n1N=CC1CC2C=CC1C2 (stereo not drawn),101% (active)
3,CC(C)(C)c1ccc(-c2n[nH]c(=S)o2)cc1,25.8% (inactive)
4,CCC(C)c1ccc(Nc2nc(C)c(C)s2)cc1 (stereo not drawn),41.7% (inactive)
5,O=C(Nc1ncc(Cl)s1)c1ccc(Cl)cn1,81.3% (active)
6,Oc1ccc(-c2nc3cc(Cl)ccc3s2)cc1,36.2% (inactive)
7,O=C(CSC(F)(F)F)NCC1CCC1,-78.2% (inactive)
8,CN(Cc1ccc2c(c1)OCCO2)Cc1cc(-c2ccccc2)no1,37.6% (inactive)
9,Cc1cccc(OCCN(C)c2cnn(-c3ccc(F)cc3F)c(=O)c2Cl)c1,14.4% (inactive)
10,O=c1nc(/C=C/c2ccc(Br)cc2)cc(C(F)(F)F)[nH]1,100% (active)
11,Cc1ccc(-n2cc(CNCCc3ncc(C)[nH]3)c(-c3ccc(F)cc3)n2)cc1,93% (active)
12,c1ccc(COc2ccc3c(C4CC4)noc3n2)cc1,76.3% (active)
13,CC(Oc1ccc(F)cc1)c1n[nH]c(=S)o1 (stereo not drawn),-17.5% (inactive)
14,CC(NC(=O)c1ccc(Oc2ccccc2)cc1)C1CCCO1 (stereo not drawn),92.8% (active)
15,COc1ccc(-c2csc(NCc3ccco3)n2)cc1,70.6% (active)
16,Cc1noc(C)c1C(=O)Nc1nc2cc(C(C)(C)C)ccc2o1,100% (active)
17,CC1CCN(C(=O)c2ccc(-c3ccc(F)c(F)c3)s2)CC1,65.3% (active)
18,CC(=O)Nc1cccc(OCc2ccc(F)cc2)c1,92.5% (active)
19,COc1ccc2cc(C3CN(CCC(F)(F)C(F)F)CCO3)ccc2c1 (stereo not drawn),42.7% (inactive)
20,CCC(NC(=O)Nc1ccc(-c2csnn2)cc1)c1nccs1 (stereo not drawn),-4.07% (inactive)
21,COc1cccc(Nc2nc(C(N)Cc3ccc(C(F)(F)F)cc3)cs2)n1 (stereo not drawn),75.8% (active)
22,Cc1nonc1OCCCNc1ccc([N+](=O)[O-])cc1,37.2% (inactive)

row,SMILES,inhibition
1,CCc1ccc(OCc2ccccc2C(=O)Nc2ccc3nc(C)cc(N)c3c2)cc1,33.8% (inactive)
2,O=C(NS(=O)(=O)c1ccc(Br)s1)c1ccc(Cl)cc1Cl,82.9% (active)
3,O=C(O)C1C2C=CC(C2)C1C(=O)Nc1nc(-c2ccc(Cl)s2)cs1 (stereo not drawn),35.5% (inactive)
4,c1ccc2c(OCCCCCn3ccnc3)cccc2c1,100% (active)
5,O=C(CSc1nnnn1-c1ccccc1)NNC(=O)c1ccc(O)cc1O,11.6% (inactive)
6,O=C1/C(=C/c2cccs2)C(c2cccs2)Oc2ccccc21 (stereo not drawn),33% (inactive)
7,Cc1ccc(Oc2ccc3ncccc3c2N)c(Br)c1,14.7% (inactive)
8,O=S(=O)(Nc1ccc(Br)cc1)c1ccc(F)cc1,36.6% (inactive)
9,Cc1ccc(NC2CCCN(C(=O)c3cc4ccccc4o3)C2)cc1C (stereo not drawn),inactive
10,C1=CC(c2ccc(C=NNc3ccccn3)s2)CC1 (stereo not drawn),-47.3% (inactive)
11,CCOC(=O)C1(CCOc2ccccc2)CCN(Cc2cccc(-n3cccn3)c2)CC1,31.7% (inactive)
12,COc1cccc(Cn2c(=O)c(C(=O)N3CCCC3)nn(-c3cc(C)cc(C)c3)c2=O)c1,3.71% (inactive)
13,c1ccc(-c2nnc(CSc3nnc(-c4ccccc4)o3)o2)cc1,101% (active)
14,CC(C)c1ccc(S(=O)(=O)c2ccc(Cl)cc2)cc1,-10.2% (inactive)
15,O=C1N(c2ccc3c(c2)OCO3)C(c2ccc3c(c2)OCO3)C1(F)F (stereo not drawn),102% (active)
16,O=c1c(Oc2ccccc2)coc2cc(O)ccc12,88.5% (active)
17,COc1cccc(CNC(=O)N(C)Cc2ccc(C(C)C)cc2)c1,85.7% (active)
18,N#Cc1cccc(S(=O)(=O)Nc2cc(C(F)(F)F)ccc2-n2cccn2)c1,33.2% (inactive)
19,Fc1ccccc1N1CCN(Cc2nc(Cc3ccccc3Cl)no2)CC1,inactive
20,Cc1nc(-n2nc(-c3cccs3)cc2N)[nH]c(=O)c1C,92.4% (active)
